Assay results reported in the supplement of paper PMC9262897, “Low-cost anti-mycobacterial drug discovery using engineered E. coli” (Nature Communications, 2022).
Where a name gives a salt, the structure may show the parent alone. ± gives the standard deviation of the averaged measurements.

The compounds below were run on E. coli TESEC Mtb DapB (assay: growth (OD600 after 10 h); higher = more growth (less inhibition)). Details: arabinose induction (level): High; compound 0.1 mM; raw OD600 reference: median of DMSO wells […], cell-free background 0.041.
Procedure: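 TESEC E. coli strains in which the native enzyme is deleted and replaced by arabinose-inducible Mtb Asd, DapB, CysH or TrpD, each grown in its selective medium. Strains were screened against the Prestwick library at 0.1 mM and 1% DMSO in 384-well format at low and high arabinose induction. Growth is read as OD600 after 10 h in triplicate.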
`CC(CCc1ccccc1)NC(C)C(O)c1ccc(O)cc1` (stereo not given) [Nylidrin] was tested, and the growth was 0.222 ± 0.027. In the case of `CC(=O)O[C@H]1C[C@H](O[C@H]2[C@@H](O)C[C@H](O[C@H]3[C@@H](O)C[C@H](O[C@H]4CC[C@@]5(C)[C@H](CC[C@@H]6[C@@H]5C[C@@H](O)[C@]5(C)[C@@H](C7=CC(=O)OC7)CC[C@]65O)C4)O[C@@H]3C)O[C@@H]2C)O[C@H](C)[C@H]1O[C@@H]1O[C@H](CO)[C@@H](O)[C@H](O)[C@H]1O` [Lanatoside C], the growth is reported as 0.184 ± 0.021. For `O=C(O)CCCc1ccc(N(CCCl)CCCl)cc1` [Chlorambucil], the growth was 0.209 ± 0.023. Work on `CN(C)C(=O)Oc1ccc[n+](C)c1` [Pyridostigmine iodide] yielded a growth of 0.195 ± 0.017. Compound `CN[C@@H]1[C@@H](O)[C@@H](O[C@@H]2[C@@H](O)[C@H](O[C@H]3O[C@H](CN)CC[C@H]3N)[C@@H](N)C[C@H]2N)OC[C@]1(C)O.CN[C@@H]1[C@@H](O)[C@@H](O[C@@H]2[C@@H](O)[C@H](O[C@H]3O[C@H]([C@@H](C)N)CC[C@H]3N)[C@@H](N)C[C@H]2N)OC[C@]1(C)O.CN[C@@H]1[C@@H](O)[C@@H](O[C@@H]2[C@@H](O)[C@H](O[C@H]3O[C@H]([C@@H](C)NC)CC[C@H]3N)[C@@H](N)C[C@H]2N)OC[C@]1(C)O` [Gentamicine sulfate] has a growth of 0.21 ± 0.067. Compound `C[C@]12Cc3c[nH]nc3C[C@@H]1CC[C@@H]1[C@@H]2CC[C@@]2(C)[C@H]1CC[C@]2(C)O` [Stanozolol] has a growth of 0.219 ± 0.018. With `CC(Cc1ccccc1)NCCC(c1ccccc1)c1ccccc1` (stereo not given) [Prenylamine lactate] the growth was 0.0466 ± 0.00036. `CN[C@@H]1C[C@@H](c2ccc(Cl)c(Cl)c2)c2ccccc21` [Indatraline hydrochloride] gave a growth of 0.052 ± 0.0016. Work on `CN1CCN(C(=O)OC2c3nccnc3C(=O)N2c2ccc(Cl)cn2)CC1` (stereo not given) [Zopiclone] yielded a growth of 0.194 ± 0.0097. `O[C@@H]1CCCC[C@H]1N1CCC(c2ccccc2)CC1` [L(-)-vesamicol hydrochloride] was tested, and the growth was 0.194 ± 0.018. Work on `C[N+]1(C)[C@@H]2CC[C@H]1C[C@@H](OC(=O)C(CO)c1ccccc1)C2` (stereo not given in full) [Methylatropine nitrate] yielded a growth of 0.199 ± 0.028. Work on `COc1ccc(OC)c(C(O)C(C)N)c1` (stereo not given) [Methoxamine hydrochloride] yielded a growth of 0.223 ± 0.033. With `CCC1(c2cccc(O)c2)CCCCN(C)C1` (stereo not given) [Meptazinol hydrochloride] the growth was 0.215 ± 0.026. With `O=C(CCCN1CCC(n2c(=O)[nH]c3ccccc32)CC1)c1ccc(F)cc1` [Benperidol] the growth was 0.187 ± 0.026. `NCC(CC(=O)O)c1ccc(Cl)cc1` (racemic) [Baclofen (R,S)] was tested, and the growth was 0.219 ± 0.017. In the case of `CC(C)c1c(CN(C)C(C)Cc2ccccc2)n(C)n(-c2ccccc2)c1=O` (stereo not given) [Famprofazone], the growth is reported as 0.202 ± 0.0043. `C=C1C[C@@H]2[C@H](CC[C@]3(C)C(=O)CC[C@@H]23)[C@@]2(C)C=CC(=O)C=C12` [Exemestane] was tested, and the growth was 0.112 ± 0.0048. `c1ccc2nc(N3CCNCC3)ccc2c1` [Quipazine dimaleate salt] gave a growth of 0.215 ± 0.019. `C1CCc2nnnn2CC1` [Pentylenetetrazole] showed a growth of 0.227 ± 0.037. `CCC1(CC)C(=O)C=CNC1=O` [Pyrithyldione] was tested, and the growth was 0.205 ± 0.014.

Same assay, conditions: arabinose induction (level): Low; compound 0.1 mM; raw OD600 reference: median of DMSO wells 0.227, cell-free background 0.041
In the case of `CC(CCc1ccccc1)NC(C)C(O)c1ccc(O)cc1` (stereo not given) [Nylidrin], the growth is reported as 0.243 ± 0.0092. For `CC(=O)O[C@H]1C[C@H](O[C@H]2[C@@H](O)C[C@H](O[C@H]3[C@@H](O)C[C@H](O[C@H]4CC[C@@]5(C)[C@H](CC[C@@H]6[C@@H]5C[C@@H](O)[C@]5(C)[C@@H](C7=CC(=O)OC7)CC[C@]65O)C4)O[C@@H]3C)O[C@@H]2C)O[C@H](C)[C@H]1O[C@@H]1O[C@H](CO)[C@@H](O)[C@H](O)[C@H]1O` [Lanatoside C], the growth was 0.233 ± 0.03. With `O=C(O)CCCc1ccc(N(CCCl)CCCl)cc1` [Chlorambucil] the growth was 0.259 ± 0.023. `CN(C)C(=O)Oc1ccc[n+](C)c1` [Pyridostigmine iodide] showed a growth of 0.221 ± 0.0064. In the case of `CN[C@@H]1[C@@H](O)[C@@H](O[C@@H]2[C@@H](O)[C@H](O[C@H]3O[C@H](CN)CC[C@H]3N)[C@@H](N)C[C@H]2N)OC[C@]1(C)O.CN[C@@H]1[C@@H](O)[C@@H](O[C@@H]2[C@@H](O)[C@H](O[C@H]3O[C@H]([C@@H](C)N)CC[C@H]3N)[C@@H](N)C[C@H]2N)OC[C@]1(C)O.CN[C@@H]1[C@@H](O)[C@@H](O[C@@H]2[C@@H](O)[C@H](O[C@H]3O[C@H]([C@@H](C)NC)CC[C@H]3N)[C@@H](N)C[C@H]2N)OC[C@]1(C)O` [Gentamicine sulfate], the growth is reported as 0.112 ± 0.0046. In the case of `C[C@]12Cc3c[nH]nc3C[C@@H]1CC[C@@H]1[C@@H]2CC[C@@]2(C)[C@H]1CC[C@]2(C)O` [Stanozolol], the growth is reported as 0.193 ± 0.0045. Work on `CC(Cc1ccccc1)NCCC(c1ccccc1)c1ccccc1` (stereo not given) [Prenylamine lactate] yielded a growth of 0.04663 ± 0.00038. `CN[C@@H]1C[C@@H](c2ccc(Cl)c(Cl)c2)c2ccccc21` [Indatraline hydrochloride] showed a growth of 0.05117 ± 0.00042. Compound `CN1CCN(C(=O)OC2c3nccnc3C(=O)N2c2ccc(Cl)cn2)CC1` (stereo not given) [Zopiclone] has a growth of 0.224 ± 0.04. For `O[C@@H]1CCCC[C@H]1N1CCC(c2ccccc2)CC1` [L(-)-vesamicol hydrochloride], the growth was 0.201 ± 0.015. `C[N+]1(C)[C@@H]2CC[C@H]1C[C@@H](OC(=O)C(CO)c1ccccc1)C2` (stereo not given in full) [Methylatropine nitrate] showed a growth of 0.229 ± 0.0072. Compound `COc1ccc(OC)c(C(O)C(C)N)c1` (stereo not given) [Methoxamine hydrochloride] has a growth of 0.222 ± 0.028. `CCC1(c2cccc(O)c2)CCCCN(C)C1` (stereo not given) [Meptazinol hydrochloride] gave a growth of 0.217 ± 0.024. In the case of `O=C(CCCN1CCC(n2c(=O)[nH]c3ccccc32)CC1)c1ccc(F)cc1` [Benperidol], the growth is reported as 0.21 ± 0.0039. `NCC(CC(=O)O)c1ccc(Cl)cc1` (racemic) [Baclofen (R,S)] showed a growth of 0.246 ± 0.04. For `CC(C)c1c(CN(C)C(C)Cc2ccccc2)n(C)n(-c2ccccc2)c1=O` (stereo not given) [Famprofazone], the growth was 0.236 ± 0.04. `C=C1C[C@@H]2[C@H](CC[C@]3(C)C(=O)CC[C@@H]23)[C@@]2(C)C=CC(=O)C=C12` [Exemestane] was tested, and the growth was 0.109 ± 0.0022. `c1ccc2nc(N3CCNCC3)ccc2c1` [Quipazine dimaleate salt] gave a growth of 0.216 ± 0.012. Compound `C1CCc2nnnn2CC1` [Pentylenetetrazole] has a growth of 0.274 ± 0.11. `CCC1(CC)C(=O)C=CNC1=O` [Pyrithyldione] was tested, and the growth was 0.23 ± 0.01.
